PubChem BioAssay AID1159580 (chemical genetic matrix, 2015)
Several values for one entry are separate records, joined by “and”; a condition that tells them apart may be missing. Equal values may be shown once. In all, about 5,500 compounds went through this assay and about 2,000 (36%) were called active. Roughly 18% stayed inconclusive and do not appear here. No stated cut-off is given here; in the data, active means normalized growth mostly below about 0.91 (no sharp cut-off); inconclusive means no clear call, values can overlap the other calls; inactive means mostly above about 0.92. This is one part of the list. A structure can be active in one record and inactive in another.

Assay: chemical genetic growth profiling, strain panel (AID 1159580);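 further: tested at 20 µM; growth read once vehicle control cultures reached saturation at 30 °C; 1 = growth at the plate median or of vehicle wells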
Settings: S. cerevisiae deletion strains, growth OD

Q: With CN1CCN(CCCN2c3ccccc3Sc3ccc(C(F)(F)F)cc32)CC1 as the molecule, how does the normalized growth (locus YAL013W, strain DEP1, stronger effect = lower value) read?
A: 0.065 (active) and 0.82 (active)

Q: What about the normalized growth (locus YAL021C, strain ccr4, stronger effect = lower value) of the same molecule?
A: 0.0696 (active)

Q: And the normalized growth (locus YAL026C, strain drs2, stronger effect = lower value)?
A: 0.0611 (active)

Q: And the normalized growth (locus YAL030W, strain snc1, stronger effect = lower value)?
A: 0.0651 (active)

Q: And the normalized growth (locus YAL040C, strain CLN3, stronger effect = lower value)?
A: 0.989 (inactive)

Q: And the normalized growth (locus YBL061C, strain skt5, stronger effect = lower value)?
A: 0.0653 (active)

Q: What about the normalized growth (locus YBR009C, strain hhf1, stronger effect = lower value) of the same molecule?
A: 0.0647 (active)

Q: And the normalized growth (locus YBR021W, strain FUR4, stronger effect = lower value)?
A: 0.102 (active)

Q: What about the normalized growth (locus YBR023C, strain chs3, stronger effect = lower value) of the same molecule?
A: 0.0673 (active)

Q: And the normalized growth (locus YBR171W, strain sec66, stronger effect = lower value)?
A: 0.0984 (active)

Q: What about the normalized growth (locus YBR229C, strain ROT2, stronger effect = lower value) of the same molecule?
A: 0.0712 (active)

Q: What about the normalized growth (locus YBR231C, strain swc5, stronger effect = lower value) of the same molecule?
A: 0.0679 (active)

Q: What about the normalized growth (locus YBR279W, strain paf1, stronger effect = lower value) of the same molecule?
A: 0.0731 (active)

Q: And the normalized growth (locus YCL011C, strain gbp2, stronger effect = lower value)?
A: 0.0652 (active)

Q: What about the normalized growth (locus YCL016C, strain dcc1, stronger effect = lower value) of the same molecule?
A: 0.0786 (active)

Q: And the normalized growth (locus YCL029C, strain bik1, stronger effect = lower value)?
A: 0.0752 (active)

Q: What about the normalized growth (locus YCL061C, strain MRC1 (second series), stronger effect = lower value) of the same molecule?
A: 0.969 (inactive)

Q: What about the normalized growth (locus YCL061C, strain MRC1, stronger effect = lower value) of the same molecule?
A: 0.0741 (active)

Q: What about the normalized growth (locus YCL069W, strain vba3, stronger effect = lower value) of the same molecule?
A: 0.0697 (active)

Q: And the normalized growth (locus YCR088W, strain abp1, stronger effect = lower value)?
A: 0.0705 (active)

Q: And the normalized growth (locus YDL005C, strain med2, stronger effect = lower value)?
A: 0.412 (active)

Q: What about the normalized growth (locus YDL035C, strain GPR1, stronger effect = lower value) of the same molecule?
A: 0.061 (active)

Q: What about the normalized growth (locus YDL040C, strain nat1, stronger effect = lower value) of the same molecule?
A: 0.0906 (active)

Q: What about the normalized growth (locus YDL074C, strain BRE1, stronger effect = lower value) of the same molecule?
A: 0.0975 (active)

Q: And the normalized growth (locus YDL101C, strain DUN1, stronger effect = lower value)?
A: 0.0711 (active)

Q: What about the normalized growth (locus YDL134C, strain PPH21, stronger effect = lower value) of the same molecule?
A: 0.0567 (active)

Q: What about the normalized growth (locus YDL185W, strain tfp1, stronger effect = lower value) of the same molecule?
A: 0.936 (inactive)

Q: And the normalized growth (locus YDL192W, strain arf1, stronger effect = lower value)?
A: 0.0649 (active)

Q: And the normalized growth (locus YDR001C, strain nth1, stronger effect = lower value)?
A: 0.0725 (active)

Q: What about the normalized growth (locus YDR069C, strain doa4, stronger effect = lower value) of the same molecule?
A: 0.0695 (active)

Q: And the normalized growth (locus YDR101C, strain arx1, stronger effect = lower value)?
A: 0.0878 (active)

Q: What about the normalized growth (locus YDR137W, strain rgp1, stronger effect = lower value) of the same molecule?
A: 0.261 (active)

Q: And the normalized growth (locus YDR150W, strain NUM1, stronger effect = lower value)?
A: 0.0679 (active)

Q: And the normalized growth (locus YDR159W, strain sac3, stronger effect = lower value)?
A: 0.0958 (active)

Q: And the normalized growth (locus YDR162C, strain NBP2, stronger effect = lower value)?
A: 0.0537 (active)

Q: What about the normalized growth (locus YDR195W, strain ref2) of the same molecule?
A: 0.141 (active)

Q: And the normalized growth (locus YDR297W, strain sur2, stronger effect = lower value)?
A: 0.0695 (active)

Q: And the normalized growth (locus YDR318W, strain mcm21, stronger effect = lower value)?
A: 0.0756 (active)

Q: And the normalized growth (locus YDR334W, strain swr1, stronger effect = lower value)?
A: 0.0668 (active)

Q: What about the normalized growth (locus YDR335W, strain msn5, stronger effect = lower value) of the same molecule?
A: 0.0678 (active)

Q: What about the normalized growth (locus YDR363W, strain ESC2, stronger effect = lower value) of the same molecule?
A: 0.87 (active)

Q: What about the normalized growth (locus YDR388W, stronger effect = lower value) of the same molecule?
A: 0.0596 (active)

Q: What about the normalized growth (locus YDR392W, strain spt3, stronger effect = lower value) of the same molecule?
A: 0.0857 (active)

Q: What about the normalized growth (locus YDR502C, strain sam2, stronger effect = lower value) of the same molecule?
A: 0.0724 (active)

Q: And the normalized growth (locus YEL003W, strain gim4, stronger effect = lower value)?
A: 0.0619 (active)

Q: What about the normalized growth (locus YEL037C, strain rad23, stronger effect = lower value) of the same molecule?
A: 0.0674 (active)

Q: And the normalized growth (locus YEL061C, strain CIN8 (second series), stronger effect = lower value)?
A: 0.0766 (active)

Q: And the normalized growth (locus YEL061C, strain CIN8, stronger effect = lower value)?
A: 0.0589 (active)

Q: What about the normalized growth (locus YER002W, strain NOP16, stronger effect = lower value) of the same molecule?
A: 1.07 (inactive)

Q: And the normalized growth (locus YER015W, strain faa2, stronger effect = lower value)?
A: 0.0802 (active)

Q: What about the normalized growth (locus YER016W, strain bim1, stronger effect = lower value) of the same molecule?
A: 0.0723 (active)

Q: And the normalized growth (locus YER110C, stronger effect = lower value)?
A: 0.293 (active)

Q: What about the normalized growth (locus YER111C, strain swi4, stronger effect = lower value) of the same molecule?
A: 0.36 (active)

Q: What about the normalized growth (locus YER155C, strain BEM2 (second series), stronger effect = lower value) of the same molecule?
A: 1.01 (inactive)

Q: And the normalized growth (locus YER155C, strain BEM2, stronger effect = lower value)?
A: 0.12 (active)

Q: And the normalized growth (locus YER167W, strain BCK2, stronger effect = lower value)?
A: 0.0606 (active)

Q: And the normalized growth (locus YFR010W, strain ubp6, stronger effect = lower value)?
A: 0.0817 (active)

Q: What about the normalized growth (locus YGL078C, strain dbp3, stronger effect = lower value) of the same molecule?
A: 0.978 (inactive)

Q: And the normalized growth (locus YGL086W, strain mad1, stronger effect = lower value)?
A: 0.0657 (active)

Q: What about the normalized growth (locus YGL167C, strain pmr1, stronger effect = lower value) of the same molecule?
A: 0.0948 (active)

Q: What about the normalized growth (locus YGL173C, strain kem1, stronger effect = lower value) of the same molecule?
A: 0.216 (active)

Q: What about the normalized growth (locus YGL227W, strain vid30, stronger effect = lower value) of the same molecule?
A: 0.0831 (active)

Q: What about the normalized growth (locus YGL240W, strain doc1, stronger effect = lower value) of the same molecule?
A: 0.554 (active)

Q: And the normalized growth (locus YGL248W, strain PDE1, stronger effect = lower value)?
A: 0.0581 (active)

Q: What about the normalized growth (locus YGL253W, strain hxk2, stronger effect = lower value) of the same molecule?
A: 0.0605 (active)

Q: What about the normalized growth (locus YGR078C, strain PAC10, stronger effect = lower value) of the same molecule?
A: 0.0702 (active) and 0.956 (inactive)

Q: And the normalized growth (locus YGR135W, strain pre9, stronger effect = lower value)?
A: 0.0937 (active)

Q: And the normalized growth (locus YGR229C, strain SMI1, stronger effect = lower value)?
A: 0.0673 (active) and 0.0769 (active)

Q: What about the normalized growth (locus YGR252W, strain gcn5, stronger effect = lower value) of the same molecule?
A: 0.138 (active)

Q: What about the normalized growth (locus YHR013C, strain ard1, stronger effect = lower value) of the same molecule?
A: 0.169 (active)

Q: What about the normalized growth (locus YHR027C, strain rpn1, stronger effect = lower value) of the same molecule?
A: 0.0682 (active)

Q: What about the normalized growth (locus YHR030C, strain SLT2, stronger effect = lower value) of the same molecule?
A: 0.0545 (active) and 0.948 (inactive)

Q: And the normalized growth (locus YHR079C, strain IRE1 (second series), stronger effect = lower value)?
A: 0.0763 (active)

Q: What about the normalized growth (locus YHR079C, strain IRE1, stronger effect = lower value) of the same molecule?
A: 0.961 (inactive)

Q: And the normalized growth (locus YHR094C, strain hxt1, stronger effect = lower value)?
A: 0.0748 (active)

Q: What about the normalized growth (locus YHR129C, strain ARP1, stronger effect = lower value) of the same molecule?
A: 0.0646 (active)

Q: What about the normalized growth (locus YHR142W, strain chs7, stronger effect = lower value) of the same molecule?
A: 0.0848 (active)

Q: What about the normalized growth (locus YHR200W, strain rpn10, stronger effect = lower value) of the same molecule?
A: 0.0811 (active)

Q: What about the normalized growth (locus YIL066C, strain RNR3, stronger effect = lower value) of the same molecule?
A: 0.0614 (active)

Q: And the normalized growth (locus YIL073C, strain SPO22, stronger effect = lower value)?
A: 0.113 (active)

Q: And the normalized growth (locus YIL125W, strain kgd1, stronger effect = lower value)?
A: 0.982 (inactive)

Q: What about the normalized growth (locus YIR030C, strain dcg1, stronger effect = lower value) of the same molecule?
A: 0.0766 (active)

Q: What about the normalized growth (locus YJL092W, strain hpr5, stronger effect = lower value) of the same molecule?
A: 0.0707 (active)

Q: And the normalized growth (locus YJL095W, strain BCK1 (second series), stronger effect = lower value)?
A: 0.0585 (active)

Q: What about the normalized growth (locus YJL095W, strain BCK1, stronger effect = lower value) of the same molecule?
A: 0.0646 (active) and 0.977 (inactive)

Q: And the normalized growth (locus YJL115W, strain asf1, stronger effect = lower value)?
A: 0.0851 (active)

Q: What about the normalized growth (locus YJL129C, strain trk1, stronger effect = lower value) of the same molecule?
A: 0.0827 (active)

Q: What about the normalized growth (locus YJL134W, strain LCB3, stronger effect = lower value) of the same molecule?
A: 0.108 (active)

Q: And the normalized growth (locus YJL154C, strain vps35, stronger effect = lower value)?
A: 0.0623 (active)

Q: And the normalized growth (locus YJL164C, strain tpk1, stronger effect = lower value)?
A: 0.0715 (active)

Q: And the normalized growth (locus YJL166W, strain qcr8, stronger effect = lower value)?
A: 0.0701 (active)

Q: And the normalized growth (locus YJL168C, strain set2, stronger effect = lower value)?
A: 0.0656 (active)

Q: What about the normalized growth (locus YJL187C, strain SWE1 (second series), stronger effect = lower value) of the same molecule?
A: 0.0593 (active)

Q: And the normalized growth (locus YJL187C, strain SWE1, stronger effect = lower value)?
A: 0.0715 (active)

Q: What about the normalized growth (locus YJR043C, strain POL32, stronger effect = lower value) of the same molecule?
A: 0.0718 (active)

Q: What about the normalized growth (locus YJR066W, strain TOR1, stronger effect = lower value) of the same molecule?
A: 0.915 (inactive)
